# Experimental data as given in PubChem BioAssay AID932 (The Scripps Research Institute Molecular Screening Center, 2007).
# Out of some 200,000 compounds screened, about 5,100 (2.5%) were called active. Shown is part of a subset that was picked to be rich in actives. Unmarked numbers belong to inactive results.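 How the source made its calls: active means activation above the screen-wide mean activation plus 3 SD (cut at about 130% in these data); inactive means the rest.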 Where a SMILES comes first, the peptide text is derived from it. [ ]: non-standard residue; d: D form. ξ: configuration not given here. ξM = CSCCC(N)C(=O)O
# Assay: STAT1 signaling activators, primary screen, cell-based, HTS, luciferase reporter (AID 932);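 further: raw ratio to IFN-gamma control signal so 100% means no change and 0% no light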
# Details: NIH 3T3 STAT1-luciferase reporter, IFN-gamma, luminescence; at 5.5 µM; hits give high values; 100% = IFN-gamma alone, no compound
row,Structure (SMILES),activation (% of control)
1,Cc1ccccc1NC(=S)NNC(=O)c1cccc(Br)c1,104%
2,CC(=O)Nc1cccc(-c2csc(Nc3cccc(C)n3)n2)c1,175% (active)
3,CCOC(=O)N1CCC(NC(=O)c2ccc3nc(N4CCOCC4)sc3c2)CC1,102%
4,CC(=O)c1cccc(NC(=O)[C@@H](NC(N)=O)C(C)C)c1,98.5%
5,Cc1ccc(NC(=O)CC2C(=O)N(Cc3ccccc3)C(=S)N2NC(=O)c2cccc(F)c2)c(C)c1 (centres undefined),103%
6,Cc1ccc(O)c(CCc2ccccc2)n1,104%
7,Cc1csc(NC(=O)Nc2ccccc2[N+](=O)[O-])n1,133% (active)
8,Cc1nc2sc(C(=O)c3ccccc3)c(N)c2c2c1CCCC2,113%
9,C#CCOCCOCCOCCNc1nc(N2CCN(C(=O)C(Cc3ccc(O)cc3)n3cc(C(N)CC(C)C)nn3)CC2)nc(N2CCN(C(=O)C(Cc3ccc(O)cc3)n3cc(C(N)C(C)CC)nn3)CC2)n1 (centres undefined),109%
10,S=C(c1ccc(-c2ccccc2)o1)N1CCCCC1,138% (active)
11,Cc1cc(Cl)ccc1OCc1nc(-c2ccncc2)no1,151% (active)
12,CN(C)c1ccc(C=NCCc2ccc(S(N)(=O)=O)cc2)cc1,101%
13,CNc1nc(Nc2ccc(C)c(Cl)c2)nc(N)c1[N+](=O)[O-],142% (active)
14,CCOC(=O)/C(=N\Nc1ccccc1[N+](=O)[O-])c1csc(Nc2ccccc2)n1,102%
15,O=C(Nc1ccccc1Cl)/C(Cl)=C(\Cl)S(=O)c1ccccc1 (centres undefined),201% (active)
16,C=CCN(c1ccc(Cl)cc1)S(=O)(=O)c1cccc(C(=O)OCC(=O)N(C)C)c1,97.2%
17,COc1cc(/C=N/n2c(C)n[nH]c2=S)ccc1OCc1ccccc1,144% (active)
18,Cc1cc(/C=N/NC(=O)c2cccnc2)c(C)n1CC(C)C,139% (active)
19,O=C(Oc1cccc(NC2=NS(=O)(=O)c3ccccc32)c1)c1ccncc1,92.7%
20,COC(=O)CNC(=O)C(CCSC)NC(C)=O (centres undefined) (Ac-[ξM]-Gly-OMe),99.5%
21,Cc1ccc(NC(=O)c2oc(=O)c3ccccc3c2-c2ccccc2)c(C)c1,97.1%
22,COc1ccc(OC)c(N=Cc2c(O)[nH]c3ccccc23)c1,115%

row,Structure (SMILES),activation (% of control)
1,CN(C)c1ccc2c(=O)[nH][nH]c(=O)c2c1,103%
2,Cc1ccc(-n2nc3cc(C)c(NC(=O)c4cccnc4)cc3n2)cc1,118%
3,c1ccc2c(c1)CSc1sccc1C2=C1CCNCC1,98.4%
4,O=C(NCCc1ccccc1)c1ccc(NC2=NC3CS(=O)(=O)CC3S2)cc1 (centres undefined),102%
5,Cc1cc(C)cc(C(=O)NC2C(=O)N3C(C(=O)O)=C(CSc4nnc(C)s4)CSC23)c1 (centres undefined),93.1%
6,N#Cc1ccc(OCc2nnc(-c3ccc([N+](=O)[O-])cc3)o2)cc1,99.1%
7,Cc1ccc(N=Cc2c(O)n(-c3nccs3)c(=O)c3ccccc23)c(C)c1,105%
8,O=C(CSCc1ccccc1)N1CCc2ccccc21,138% (active)
9,C#CCSc1nnc(-c2sc3ccccc3c2Cl)o1,140% (active)
10,COc1ccc(-c2csc(Nc3ccc(O)cc3)n2)cc1,110%
11,COC(=O)c1nc2ccccc2s1,103%
12,CCOc1ccc(C(C)=O)cc1COC(=O)c1cnc(Cl)c(Cl)c1,101%
13,CNC(=O)/C(C#N)=C/c1c(F)cccc1Cl,82.9%
14,Cc1ccc(NC(=S)NC(=O)c2ccc(-c3ccccc3)cc2)cc1,98.2%
15,O=C(Nc1cccc(C(F)(F)F)c1)c1cnccn1,110%
16,CCc1ccc2c(c1)C(c1ccc([N+](=O)[O-])cc1)=NNC(c1ccccc1)=N2,95.2%
17,CCOc1cc(NC(=S)NCc2ccco2)c(OCC)cc1NC(=O)c1ccco1,94.2%
18,COc1ccc(Br)cc1C(=O)Nc1cccc(C)c1C,95.7%
19,Cc1ccc(S(=O)(=O)N(C)C)cc1NC(=O)c1ccccc1Br,106%
20,O=C(Cc1cccs1)Nc1nnc(C2CC2)s1,90.1%
21,CCCC/C(C)=N/NC(=O)NC1CCCCC1,102%
22,COc1cc(SC)ccc1C(=O)NCCOc1ccccc1Cl,141% (active)

row,Structure (SMILES),activation (% of control)
1,O=C(Nn1c(-c2ccccc2)nc2ccccc2c1=O)c1ccc([N+](=O)[O-])cc1,95.4%
2,CC(=O)Nc1ccc(CN2CCN(Cc3ccc(F)c(F)c3)C(CCO)C2)cc1 (centres undefined),100%
3,Cc1ccccc1OCC(O)CN1CCN(c2ccccn2)CC1 (centres undefined),104%
4,N=c1c2c(-c3ccccc3)c(-c3ccccc3)n(Cc3ccccc3)c2ncn1CCCO,102%
5,Cc1ccccc1N(C(=O)Cc1cccs1)C(C(=O)NC1CCCCC1)c1cn(C)nc1C (centres undefined),96.2%
6,Cc1cccc(N=Nc2c(C)[nH]n(-c3ccccc3)c2=O)c1,112%
7,C=CCC1(CC=C)CCCN1C(=O)CC1C(=O)NCCN1Cc1ccccc1OC (centres undefined),98.1%
8,Cc1cc(C)nc(N2CCC(C(=O)Nc3ccc4c(c3)OCCO4)CC2)n1,101%
9,O=C1N=C(N2CCOCC2)S/C1=C\C=C/c1ccccc1,141% (active)
10,CC1(C)CC(N(Cc2ccccc2)C(=O)Cc2ccccc2)CCO1 (centres undefined),89.7%
11,O=C(CCn1c(SCC(=O)c2ccccc2)nc2ccccc2c1=O)NCc1ccc(F)cc1,94.6%
12,CC(C)CC(=O)N/C(N)=N/c1nc2ccccc2s1,123%
13,O=C(C[n+]1ccccc1)N/N=C/c1ccc(O)cc1,97.6%
14,O=C(NC1=NCCS1)[C@H](Cc1ccccc1)N1C(=O)c2ccccc2C1=O,107%
15,Cc1nc2ccc(C(=O)O)cc2[nH]1,96.9%
16,O=C(OCC#CCSc1nnc(-c2ccncc2)o1)c1sc2ccccc2c1Cl,100%
17,CCOC(=O)c1cccc(NC(=O)CCOc2ccccc2)c1,97.3%
18,O=C(O)c1ccc(NC(=O)c2cn(-c3ccccc3)nc2-c2ccc(Cl)cc2)cc1,122%
19,COc1ccc2c(c1)CCc1c(C(=O)N3CCc4ccccc4C3)noc1-2,96.8%
20,COc1cc(/C=N/N=C(\N)c2nonc2N)cc(OC)c1OC,102%
